# Reference: ChEMBL document CHEMBL3988442, “University of Dundee, Small-Polar-MMV Screening Library” (2021)
# The whole screen tested about 66,000 compounds, of which about 960 (1.5%) showed an effect of 50% or more. Shown is part of a subset that was picked to be rich in strong results.
# Test system: Trypanosoma brucei
# Assay: Trypanosoma brucei 72 hour study
# Type: functional, organism-based
# Set-up: scale not given: in the data most compounds retested in dose-response had high values
smiles,measurement,setting,value
CCN(CC)Cc1cc(=O)n2c(n1)CN(S(=O)(=O)C1CC1)CCC2.O=C(O)C(F)(F)F,Percent Effect,"30.3 µM, […]",-2.806%
COc1c(CNC2CCc3c(F)cccc32)c(C)nn1C.Cl (stereo not given),Percent Effect,10 µM,-43.32%
CC(C)[C@@H]1CN(Cc2ccccn2)C[C@H]1NS(=O)(=O)N(C)C,Percent Effect,"30 µM, 30.03 µM",-48.57%
CC(C)[C@@H]1CN(CCOc2ccc(Cl)cc2)C[C@H]1NS(C)(=O)=O,Percent Effect,"30.3 µM, […]",10.13%
CC(C)[C@@H]1CN(CCOc2ccccc2)C[C@H]1NS(=O)(=O)N(C)C,Percent Effect,"30.3 µM, […]",99.19%
Cc1ccc2c(c1)C(=O)NCC1(CCN(C(=O)c3ccccn3)CC1)O2,Percent Effect,"30.3 µM, […]",1.622%
CCN1C(=O)CC(c2ccccc2)C12CCN(CC1CCOCC1)CC2.O=C(O)C(F)(F)F (stereo not given),Percent Effect,"30.3 µM, […]",16.26%
CNc1ncc2c(n1)CN(CCc1ccccc1)C2=O,Percent Effect,"30 µM, 30.03 µM",0.2551%
COc1ccccc1OC1CCN(Cc2cnc(N(C)C)nc2)CC1,Percent Effect,"30 µM, 30.03 µM",59.89%
COCc1ncc(CN2CCC(Oc3ccccc3OC)CC2)cn1,Percent Effect,"30 µM, 30.03 µM",-7.671%
COc1ccccc1OC1CCN(Cc2ccc(N(C)C)nc2)CC1,Percent Effect,"30 µM, 30.03 µM",16.29%
C[C@@H]1C(=O)NC[C@H]2CN(Cc3ccc4c(c3)OCO4)C[C@H]21.O=C(O)C(F)(F)F,Percent Effect,"30.3 µM, […]",-39.22%
Cn1cccc1CN1CCC2(CC1)CN(c1ccccc1)C(=O)CO2.O=C(O)C(F)(F)F,Percent Effect,"30 µM, 30.03 µM",-21.68%
CCn1ccc(C(=O)N2CCOC(c3nc(-c4cccs4)no3)C2)n1 (stereo not given),Percent Effect,"30.3 µM, […]",21.37%
CCCn1ccc(C(=O)N2CCOC(c3nc(-c4cccs4)no3)C2)n1 (stereo not given),Percent Effect,"30 µM, 30.03 µM",67.6%
CCCn1cc(C(=O)N2CCOC(c3nc(-c4cccs4)no3)C2)cn1 (stereo not given),Percent Effect,"30.3 µM, […]",19.04%
Cc1csc(CN2CCC3(CC2)COC(COCC2CC2)C3)n1.O=C(O)C(F)(F)F (stereo not given),Percent Effect,"30.3 µM, […]",-1.163%
COc1nn(C)c2c1CCCN(C(=O)c1ccc3c(c1)OCO3)C2.O=C(O)C(F)(F)F,Percent Effect,"30 µM, 30.03 µM",-20.99%
CC(=O)N1CCN(c2cc(CCN)nc(C3CC3)n2)CC1.Cl,Percent Effect,"30.3 µM, […]",1.602%
COCCN1C[C@@H]2CN(Cc3ccc(F)cc3)C[C@@H]2C1=O.O=C(O)C(F)(F)F,Percent Effect,"30.3 µM, […]",-7.407%
O=C(O)C(F)(F)F.O=C1[C@H]2CN(Cc3cccs3)C[C@H]2CN1c1ccsc1,Percent Effect,"30 µM, 30.03 µM",27.72%
O=C(O)C(F)(F)F.O=C1[C@H]2CN(Cc3ccco3)C[C@H]2CN1c1ccsc1,Percent Effect,"30 µM, 30.03 µM",73.83%
O=C(O)C(F)(F)F.O=C1[C@H]2CN(Cc3ccc(F)cc3)C[C@H]2CN1c1ccsc1,Percent Effect,"30 µM, 30.03 µM",14.65%
CCOCCCn1c(NC(=O)c2scnc2C)nc2ccccc21,Percent Effect,"30 µM, 30.03 µM",105.1%
CCOCCCn1c(NC(=O)c2ccc(C)nc2)nc2ccccc21,Percent Effect,"30 µM, 30.03 µM",8.402%
CCOCCCn1c(NC(=O)c2cnc(C)cn2)nc2ccccc21,Percent Effect,10 µM,-41.49%
CCOCCCn1c(NC(=O)c2cnc(C)s2)nc2ccccc21,Percent Effect,10 µM,-28.52%
CCCn1c(NC(=O)CNC(=O)OCC)nc2ccccc21,Percent Effect,"30 µM, 30.03 µM",-18.3%
CCOCCCn1c(NC(=O)c2cc(C)on2)nc2ccccc21,Percent Effect,10 µM,-33.65%
CCOCCCn1c(NC(=O)c2ccnc(C)n2)nc2ccccc21,Percent Effect,10 µM,-13.79%
CCN(CC)CCn1c(NC(=O)c2scnc2C)nc2ccccc21,Percent Effect,10 µM,84.6%
CCOCCCn1c(NC(=O)c2cnn(C)c2)nc2ccccc21,Percent Effect,"30 µM, 30.03 µM",64.95%
Cc1noc(C)c1CN1CCOCC12CCN(c1ncccn1)CC2.O=C(O)C(F)(F)F,Percent Effect,"30.3 µM, […]",-79.15%
O=C(O)C(F)(F)F.O=C1CCC2(CCCN(CCc3ccccc3)C2)N1Cc1cccnc1 (stereo not given),Percent Effect,"30.3 µM, […]",-16.68%
CN(C)C(=O)[C@H]1C[C@@H]2CN(S(=O)(=O)Cc3ccccc3)C[C@H]1O2,Percent Effect,"30 µM, 30.03 µM",24.58%
COc1ccc(CN2CCO[C@H]3[C@H](OCc4ccncc4)CC[C@@H]32)cc1.O=C(O)C(F)(F)F.O=C(O)C(F)(F)F,Percent Effect,"30.3 µM, […]",-84.86%
Cc1nc(CN2CCCC2c2noc(C(C)C)n2)oc1C (stereo not given),Percent Effect,"30.3 µM, […]",12.42%
same,Percent Effect,"10 mM, 10 mM as filed; unlikely as a test dose",-15.34%
Cc1ccc(N(Cc2ccco2)C(=O)CC2=NN(C)C(=O)C2)cc1,Percent Effect,"30 µM, 30.03 µM",-11.27%
COCC1N(C(=O)c2ccc3c(c2)OCCCO3)[C@H]2CC[C@]1(O)CC2 (stereo not given in full),Percent Effect,"30.3 µM, […]",-35.32%
O=C(NCc1ccc(-c2ccn[nH]2)cc1)N1CCC(N2CCCC2)C1 (stereo not given),Percent Effect,"30 µM, 30.03 µM",50.84%
NC(=O)C1CCN(C(=O)NCc2ccc(-c3ccn[nH]3)cc2)CC1,Percent Effect,"30.3 µM, […]",-25.22%
CNC(=O)C1CCN(C(=O)NCc2ccc(-c3ccn[nH]3)cc2)CC1,Percent Effect,"30.3 µM, […]",-16.44%
CN(C)C(=O)CC1CC2(CCN(Cc3ccoc3)CC2)c2ccccc21.O=C(O)C(F)(F)F (stereo not given),Percent Effect,"30 µM, 30.03 µM",-22.74%
CC(NCc1cn(CCC(N)=O)c2ccccc12)c1nncn1C (stereo not given),Percent Effect,"30.3 µM, […]",-49.32%
Cc1ccc(C(C)NCc2cn(CCC(N)=O)c3ccccc23)cc1C (stereo not given),Percent Effect,"30.3 µM, […]",96.45%
CC(C)n1cnnc1CCNCc1cn(CCC(N)=O)c2ccccc12,Percent Effect,"30.3 µM, […]",-18.24%
CC(CN1CCC2(CC1)N=C(c1cccnc1)NC2=O)c1ccccc1 (stereo not given),Percent Effect,"30 µM, 30.03 µM",6.734%
COCC1CC2(CCN(C(=O)c3occc3C)CC2)CN1C(C)C.O=C(O)C(F)(F)F (stereo not given),Percent Effect,"30.3 µM, […]",-8.924%
CCCc1noc(CN2CCCC2c2ccsc2)n1 (stereo not given),Percent Effect,"30 µM, 30.03 µM",55.39%
CCCc1noc(CCC(=O)N2CCCC2c2ccsc2)n1 (stereo not given),Percent Effect,"30 µM, 30.03 µM",-44.02%
CCCc1noc(CN2CCCC2c2noc(C3CC3)n2)n1 (stereo not given),Percent Effect,"30.3 µM, […]",-16.45%
CS(=O)(=O)NCc1cnc2n1CCN(Cc1cccs1)CC2.O=C(O)C(F)(F)F,Percent Effect,"30 µM, 30.03 µM",-2.909%
CN(C)[C@H]1CN(C(=O)CCCc2ccc(F)cc2)C[C@@H]1C1CC1,Percent Effect,"30 µM, 30.03 µM",21.51%
O=C(O)[C@@H]1CN(C(=O)CCCc2ccc(F)cc2)C[C@H]1C1CC1,Percent Effect,"30 µM, 30.03 µM",-8.475%
N[C@H]1CN(C(=O)CCCc2ccc(F)cc2)C[C@@H]1C1CC1,Percent Effect,"30 µM, 30.03 µM",79.67%
O=C(NCc1cccs1)[C@@H]1CC[C@@H]2[C@@H](CCN2c2ncccn2)O1.O=C(O)C(F)(F)F,Percent Effect,"30 µM, 30.03 µM",-28.93%
CCC(Nc1ncccn1)c1cccnc1 (stereo not given),Percent Effect,"30 µM, 30.03 µM",-16.09%
CCC(Nc1ncccn1)c1ccc(OC)cc1 (stereo not given),Percent Effect,"30 µM, 30.03 µM",62.75%
COc1ccc(C(CN2CCN(C)CC2)Nc2ncccn2)cc1 (stereo not given),Percent Effect,"30 µM, 30.03 µM",-24.12%
